Screening data as filed in PubChem.
PLK1 PBD inh: qHTS for Inhibitors of PLK1-PDB (polo-like kinase 1 - polo-box domain): Primary Screen; Serine/threonine-protein kinase PLK1 (Homo sapiens), P53350; Plk1 PBD binding of FITC phosphopeptide, fluorescence polarization; Potency, µM, for inactives: max response, negative = inhibition, actives largely listed as inhibitors; 2.8% of 360,000 active; further: potency means the concentration at half of the fitted maximal effect; series mostly up to about 57 µM; on the % scale 0 is the no-effect control and ±100 the full control effect; nearly all actives have a fitted effect of over 65% in size
KAT2A inh: qHTS Assay for Inhibitors of GCN5L2. GCN5L2 HAT assay, ThioGlo1 CoA-SH fluorescence. Potency, µM (doses to about 58.9 µM), for the others: at the top dose activity change, negative = inhibition, most hits filed as inhibitors. 0.21% of 390,000 active. AID 504327, 2011; further: potency means the concentration at half of the fitted maximal effect; on the % scale 0 is the no-effect control and ±100 the full control effect
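Free CoA generated was detected with ThioGlo1 (50uM) fluorescence at Ex340nm/Em540nm, read immediately and after 20 min at room temperature. Enzyme, 20 nM in HEPES pH 7.5 buffer, saw compounds 15 min before adding 75uM H3(1-25) peptide and 70uM acetyl-CoA.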
PI5P4Ka inh: qHTS for Inhibitors of phosphatidylinositol 5-phosphate 4-kinase (PI5P4K); Phosphatidylinositol 5-phosphate 4-kinase type-2 alpha (Homo sapiens), P48426; PI5P4Kalpha enzyme, ADP-Glo luminescence, 60 min; hits give low values; max response, %; 1.2% of 330,000 active; AID 652105, 2013; active means max response of -50% or lower; inconclusive means between -30% and -50%; inactive means -30% or higher; further: value at the top dose of about 77 µM; on the % scale 0 is the no-effect control and ±100 the full control effect
Target sequence (P48426 whole entry, looked up): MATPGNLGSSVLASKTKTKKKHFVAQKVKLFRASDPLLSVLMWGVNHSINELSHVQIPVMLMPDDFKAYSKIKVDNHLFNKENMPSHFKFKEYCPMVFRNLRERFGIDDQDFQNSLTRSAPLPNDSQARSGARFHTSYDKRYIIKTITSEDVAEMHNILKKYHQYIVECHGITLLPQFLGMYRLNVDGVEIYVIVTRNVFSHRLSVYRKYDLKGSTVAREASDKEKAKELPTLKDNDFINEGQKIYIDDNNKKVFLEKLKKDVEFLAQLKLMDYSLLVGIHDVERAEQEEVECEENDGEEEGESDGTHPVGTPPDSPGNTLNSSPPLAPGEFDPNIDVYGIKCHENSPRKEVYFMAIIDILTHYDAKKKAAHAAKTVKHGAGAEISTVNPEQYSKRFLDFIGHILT
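qHTS, 1536-well: enzyme/substrate mix, compound by pin tool, 5 microM ATP final; RT 60 min; ADP-Glo reagents 1 (45 min) then 2 (30 min); luminescence.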
BAZ2B inh: qHTS Assay for Inhibitors of BAZ2B. AlphaScreen BAZ2B-H3K14Ac peptide displacement. AID 504333, 2011. 4.4% of 360,000 active. Potency, µM (doses to about 114 µM), without a hit: at the top dose activity change, negative = inhibition, actives largely listed as inhibitors; further: potency means the concentration at half of the fitted maximal effect; on the % scale 0 is the no-effect control and ±100 the full control effect; nearly all actives have a fitted effect of over 60% in size
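BAZ2B (50 nM) with biotin-H3(5-23)K14Ac peptide (50 nM) in PBS pH 7.4, 0.01% Tween-20, preformed 30 min, then compound 30 min at room temperature; top concentration 110uM. AlphaScreen streptavidin donor/nickel chelate acceptor beads (10 ug/mL final), 20 min dark, signal read.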
JMJD2A Tudor: qHTS Assay for Inhibitors of JMJD2A-Tudor Domain. 4.4% of 390,000 active. Lysine-specific demethylase 4A (Homo sapiens), O75164. Potency, µM (doses to about 114 µM), for inactives: at the top dose activity change, negative = inhibition, actives largely listed as inhibitors. AlphaScreen JMJD2A-Tudor / H3K4me3 peptide binding; further: potency means the concentration at half of the fitted maximal effect; on the % scale 0 is the no-effect control and ±100 the full control effect; nearly all actives have a fitted effect of over 50% in size
HP1b chromo inh: HTS for Inhibitors of HP1-beta Chromodomain Interactions with Methylated Histone Tails | Chromobox protein homolog 1 (Homo sapiens), P83916 | AlphaScreen HP1-beta / biotin-H3K9me3 peptide binding | Potency, µM (doses to about 114 µM), for the others: at the highest dose activity change, negative = inhibition, usual class: inhibitors | 0.56% of 390,000 active | AID 540317, 2011; further: potency means the concentration at half of the fitted maximal effect; nearly all actives have a fitted effect of over 70% in size
Target sequence (P83916 whole entry, looked up): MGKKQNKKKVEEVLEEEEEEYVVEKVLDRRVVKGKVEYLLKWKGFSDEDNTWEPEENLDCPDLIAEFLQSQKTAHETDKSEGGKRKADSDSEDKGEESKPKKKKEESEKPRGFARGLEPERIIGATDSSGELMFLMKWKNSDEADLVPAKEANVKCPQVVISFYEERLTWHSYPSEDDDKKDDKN
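HP1-beta protein (50 nM final) preincubated 30 min at room temperature with biotinylated H3(1-18)K9me3 peptide (50 nM) in PBS pH 7.4, 0.01% Tween-20, then compound added for 30 min. AlphaScreen streptavidin donor/nickel chelate acceptor beads (10 ug/mL final), 30 min dark, luminescence read.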
Active calls of the source: *; ? = inconclusive; · = no result given; [ ] = dose if it differs, or a comment. This is a sample that favours compounds with a hit; in the whole collection about 7% have one here. Unless noted, the call rests on the fitted dose curve; in most records, active means well fitted curve in the direction sought with a large enough effect; inconclusive means small, poorly fitted or top-dose-only effect, or another doubt; inactive means no such curve, though single readings can be large; an effect the other way counts as inactive or inconclusive.

SMILES	PLK1 PBD inh	KAT2A inh	PI5P4Ka inh	BAZ2B inh	JMJD2A Tudor	HP1b chromo inh
CC(C)(C)NC(=O)Cn1c(SCC(N)=O)nc2ccccc21	15µM*	?	-25	8%	20µM*	-9%
CC1=C(C(N)=O)C(c2ccc(C(C)C)cc2)n2nc(SCc3ccccc3)nc2N1 (stereo unspecified)	·	4%	·	-11%	-5%	33%
Cc1ccc(-n2c(=O)[nH]c3sc4c(c3c2=O)CCNC4)cc1C	·	-5%	·	-2%	-17%	16%
CCN(CC)c1ccc(-n2cc3c(=O)n(C)c(=O)n(C)c3c2)cc1	-13%	0%	-23	32µM*	56µM*	32µM*
Cc1ccc(C(=O)C(C)OC(=O)c2cc(=O)[nH]c3ccccc23)cc1 (stereo unspecified)	0%	0%	2	-23%	-23%	14%
COc1ccc(C(CCN2CCCC(C)C2)c2c(OC)cc(OC)c3c2OC(=O)CC3c2cc(OC)c(OC)c(OC)c2)cc1 (stereo unspecified)	6%	2%	2	-24%	-21%	7%
O=C(O)c1cccc(S(=O)(=O)NCCc2ccccc2)c1	30µM*	-4%	4	-7%	-17%[11.4 µM]	10%
COC(=O)c1ccn(CSc2c(F)c(F)cc(F)c2F)n1	3%	2%	0	7%	17%	47%
CCCCn1c(N)c(N(Cc2ccccc2OC)C(=O)CSCC(=O)Nc2cccc(C)c2)c(=O)[nH]c1=O	30µM*	-2%	?	-11%	?	-17%[57 µM]
CC(=O)c1cccc(S(=O)(=O)N2CCn3cccc3C2C)c1 (stereo unspecified)	-6%	-2%	-2	-25%	-28%	26%
COc1ccc(N(CC(=O)NCC(C)C)S(=O)(=O)c2ccccc2)cc1	19µM*	-5%	-26	-14%	?	-15%
CCOc1ccc(S(=O)(=O)NCCC(=O)N2CCN(c3ccc(OC)cc3)CC2)cc1	21µM*	-2%	-24	?	?	?
N#C/C(=C(/O)CSc1nnc(Cc2cccs2)n1C1CCCCC1)c1nc2ccccc2[nH]1	-21%	-14%	-64*	31%	-18%	28%
O=C(NCCCN1CCCC1)c1[nH]c(C(F)(F)F)nc1-c1ccccc1	-15%	·	5	·	·	·
CCOC(=O)c1c(C)[nH]c(N=Nc2cccc(C)c2)c1C	-14%	-15%	·	25µM*	25µM*	?
CCCS(=O)(=O)c1nnnn1-c1cccc(OC)c1	13µM*	-21%	·	-1%	4%	58%
Cc1cccc(-n2cc3c(=O)n(C)c(=O)n(C)c3c2)c1	-20%	-2%	-7	?	-17%	20%
COc1ccc(NC(=O)Cn2c(=O)n(-c3cccc(C)c3)c(=O)c3c2c2cc(C)ccc2n3C)cc1Cl	·	-4%	·	-1%	-6%	23%
CC(C)CC1=C/C(=C/c2ccc(-c3ccccc3)o2)C(=O)O1	11µM*	?	-68*	45µM*	?	?
Cc1[nH]c2ccccc2c1/C=N\NC(=O)CNc1ccc2c(c1)OCO2	-2%	-7%	-9	45µM*	?	?
Cc1ccc(S(=O)(=O)N2CCCN(C(=O)c3ccc(-n4cccn4)cc3)CC2)cc1	-4%	2%	0	6%	-13%	43%
CCOc1ccccc1NC(=O)CSc1c(C)cnc2c1c(=O)n(C)c(=O)n2C	·	2%	·	-1%	-10%	40%
Nc1cc(S(=O)(=O)Nc2ccccc2Cl)ccc1N1CCCCC1	2.4µM*	-28%	-26	·	?	?
Cc1ccccc1C(=O)Nc1c2c(nn1C(C)(C)C)CS(=O)(=O)C2	-4%	0%	-4	0%	-4%	19%
COc1cccc(-c2sc3ccc(OC)cc3c2-c2ccc(OCCN3CCCC3)cc2)c1	-2%	-6%	17	·	56µM*	?
SMILES	PLK1 PBD inh	KAT2A inh	PI5P4Ka inh	BAZ2B inh	JMJD2A Tudor	HP1b chromo inh
C[N+](C)(C)CCCN1C(=O)CCCC1=O	-2%	-5%	-7	?	56µM*	16%
CCc1cccc(CC)c1NC(=O)C1CC(=O)N(c2ccc3c(c2)OCCO3)C1 (stereo unspecified)	-6%	-1%	·	-31%	-33%	7%
CC(C)c1cccc(OCCCCN(C)C)c1	-6%	-5%	1	?	?	?
CCOc1ccc(C(c2c(C)[nH]n(-c3ccccc3)c2=O)c2c(C)[nH]n(-c3ccccc3)c2=O)cc1OC	·	-8%	·	?	?	?
CC(=O)CSc1nc(-c2cccs2)c(C#N)c(=O)[nH]1	1%	?	-22	-12%	-31%	18%
COc1ccc(OC)c(CN2CCN(Cc3ccc(OC)c(OC)c3OC)CC2)c1	-17%	·	-16	·	·	·
CCNc1ccc(C(=O)OCC(=O)N2CCCC2)cc1[N+](=O)[O-]	27µM*	-6%	-10	5%	?	-10%
CCc1nc2ccc(C(=O)NCCOc3ccc(OC)cc3)cn2c1N(C)C(=O)C1CCCCC1	-5%	·	-1	·	·	·
Cc1ccc(C(=O)NC(=S)Nc2ccc(N3CCOCC3)cc2)c(C)c1	-11%	-10%	-2	22µM*	?	?
NN1C(=O)/C(=C\c2ccco2)SC1=S	0%	-19%	-15	45µM*	?	-24%
Clc1cccc(CN2CCSCC2)c1Cl	7%	-9%	-3	?	3.5µM*	?
Cn1nnnc1NC(=O)c1ccccc1Cl	-3%	-5%	3	50µM*	?	37%
C[C@@H]1CN([C@@H](C)CO)C(=O)c2cc(NC(=O)C3CCCCC3)ccc2O[C@@H](C)CCCCO[C@@H]1CN(C)Cc1ccncc1	-9%	·	5	·	·	·
Cc1ccc(Cn2c(=S)[nH]c3ccc(N4CCOCC4)cc3c2=O)o1	21µM*	?	·	?	22µM*	?
c1ccc2c(C[C@@H]3CNCCN3CCC34CC5CC(CC(C5)C3)C4)cccc2c1	-16%	-10%	3	·	40µM*	-4%
COc1cc(C2C(C#N)=C(N)Oc3n[nH]c(-c4cccnc4)c32)cc(Br)c1O (stereo unspecified)	-8%	-6%	-63*	-29%	-34%	9%
Cc1cc2c(s1)c1cnn(Cc3ccccc3)c(=O)c1n2C	·	·	·	·	3%	·
CCN(CC)S(=O)(=O)c1ccc2oc(SCC(=O)Nc3cc(C)on3)nc2c1	6µM*	-1%	-26	6%	?	-56%
CC(C)N=c1cc2n(-c3ccc(Cl)cc3)c3ccccc3nc-2cc1Nc1ccc(Cl)cc1	-11%	-5%[21.4 µM]	-1	·	7.1µM*	4.5µM*
CCN(c1ccccc1)c1nnc(NC(=O)Nc2ccc(C)cc2)s1	·	0%	·	1%	3%	45%
